# Measurements reported in the supplement of paper PMC9262897, “Low-cost anti-mycobacterial drug discovery using engineered E. coli” (Nature Communications, 2022).
# Counter-ions that a name gives are not always drawn. ± gives the standard deviation of the averaged measurements.
# Columns and labels:
# Assay in all cases: growth (OD600 after 10 h); higher = more growth (less inhibition)
# [1] = system: E. coli TESEC Alr+ wild-type control; conditions: compound 0.1 mM; raw OD600 reference: median of DMSO wells 0.241, cell-free background 0.041
# Method: (§1)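 TESEC Mtb Alr E. coli, or the Alr+ wild-type control, in 384-well plates with Prestwick library compounds at 0.1 mM and 1% DMSO, across arabinose induction levels of 1E3 to 1E7 nM. Growth is read as OD600 after 10 h at 37 °C in triplicate biological replicates.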
# E. coli TESEC Mtb Alr [2] = conditions: compound 0.1 mM
# Method: as §1
# E. coli TESEC Mtb Asd = conditions: compound 0.1 mM
# Method: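 TESEC E. coli strains in which the native enzyme is deleted and replaced by arabinose-inducible Mtb Asd, DapB, CysH or TrpD, each grown in its selective medium. Strains were screened against the Prestwick library at 0.1 mM and 1% DMSO in 384-well format at low and high arabinose induction. Growth is read as OD600 after 10 h in triplicate.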
# [3] = system: E. coli TESEC Alr+ wild-type control; conditions: compound 0.1 mM; raw OD600 reference: median of DMSO wells 0.49, cell-free background 0.052
# Method: (§2)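 TESEC Mtb Alr E. coli (ΔaraC ΔtolC ΔentC Δalr ΔdadX, arabinose-inducible Mtb Alr) or the Alr+ wild-type control strain, grown in defined M9-fructose medium without D-alanine in 96-well plates with Prestwick library compounds at 0.1 mM and 1% DMSO. Low Alr induction is 0.1 µM arabinose and high induction is 10 mM arabinose.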
# E. coli TESEC Mtb Alr [4] = conditions: compound 0.1 mM; remark: listed apart in the source
# Method: as §2
# [5] = arabinose 1000 nM, raw OD600 reference: median of DMSO wells 0.294, cell-free background 0.041
# [6] = arabinose 10000 nM, raw OD600 reference: median of DMSO wells 0.264, cell-free background 0.041
# [7] = arabinose 100000 nM, raw OD600 reference: median of DMSO wells 0.201, cell-free background 0.041
# [8] = arabinose 1000000 nM, raw OD600 reference: median of DMSO wells 0.193, cell-free background 0.041
# [9] = arabinose 10000000 nM, raw OD600 reference: median of DMSO wells 0.146, cell-free background 0.041
# [10] = arabinose induction (level): High, raw OD600 reference: median of DMSO wells 0.331, cell-free background 0.041
# [11] = arabinose induction (level): Low, raw OD600 reference: median of DMSO wells 0.417, cell-free background 0.041
# [12] = arabinose 100 nM, raw OD600 reference: median of DMSO wells 0.413, cell-free background 0.052
# [13] = arabinose 10000000 nM, raw OD600 reference: median of DMSO wells […], cell-free background 0.052
SMILES,growth [1],growth (E. coli TESEC Mtb Alr [2]; [5]),growth (E. coli TESEC Mtb Alr [2]; [6]),growth (E. coli TESEC Mtb Alr [2]; [7]),growth (E. coli TESEC Mtb Alr [2]; [8]),growth (E. coli TESEC Mtb Alr [2]; [9]),growth (E. coli TESEC Mtb Asd; [10]),growth (E. coli TESEC Mtb Asd; [11]),growth [3],growth (E. coli TESEC Mtb Alr [4]; [12]),growth (E. coli TESEC Mtb Alr [4]; [13])
CNC[C@H](O)[C@@H](O)[C@H](O)[C@H](O)CO [Meglumine],0.237 ± 0.0045,0.306 ± 0.016,0.254 ± 0.0031,0.212 ± 0.025,0.188 ± 0.0027,0.136 ± 0.0042,0.325 ± 0.022,0.408 ± 0.066,0.548 ± 0.015,0.404 ± 0.019,0.356 ± 0.011
CCCCNc1ccc(C(=O)OCCN(C)C)cc1,0.208 ± 0.0034,0.273 ± 0.006,0.255 ± 0.003,0.186 ± 0.0077,0.166 ± 0.0023,0.146 ± 0.0066,0.266 ± 0.033,0.354 ± 0.021,0.468 ± 0.0089,0.396 ± 0.019,0.346 ± 0.018
CN1CCCCC1CCN1c2ccccc2Sc2ccc([S+](C)[O-])cc21 (stereo not drawn) [Mesoridazine besylate],0.169 ± 0.0023,0.24 ± 0.012,0.266 ± 0.0092,0.225 ± 0.032,0.131 ± 0.0058,0.149 ± 0.005,0.204 ± 0.023,0.339 ± 0.091,0.568 ± 0.023,0.403 ± 0.0065,0.3 ± 0.02
Cc1ccccc1N1C(=O)c2cc(S(N)(=O)=O)c(Cl)cc2NC1C (stereo not drawn) [Metolazone],0.214 ± 0.0042,0.226 ± 0.031,0.258 ± 0.0029,0.214 ± 0.0094,0.136 ± 0.004,0.1376 ± 0.00093,0.386 ± 0.049,0.422 ± 0.091,0.481 ± 0.062,0.4 ± 0.018,0.292 ± 0.011
CCCCC1(COC(=O)CCC(=O)O)C(=O)N(c2ccccc2)N(c2ccccc2)C1=O [Suxibuzone],0.203 ± 0.0032,0.291 ± 0.013,0.244 ± 0.0044,0.192 ± 0.019,0.188 ± 0.0095,0.1314 ± 0.001,0.305 ± 0.052,0.427 ± 0.026,0.521 ± 0.1,0.401 ± 0.0076,0.341 ± 0.0062
Oc1ncnc2[nH]ncc12 [Allopurinol],0.234 ± 0.0068,0.283 ± 0.013,0.241 ± 0.0057,0.189 ± 0.019,0.172 ± 0.0073,0.141 ± 0.0016,0.449 ± 0.032,0.435 ± 0.038,0.53 ± 0.078,0.41 ± 0.013,0.34 ± 0.015
OCCN1CCN(CCCN2c3ccccc3C=Cc3ccccc32)CC1 [Opipramol dihydrochloride],0.142 ± 0.003,0.271 ± 0.023,0.245 ± 0.0065,0.179 ± 0.0079,0.0873 ± 0.0083,0.137 ± 0.003,0.16 ± 0.019,0.276 ± 0.024,0.464 ± 0.013,0.407 ± 0.006,0.298 ± 0.0042
CC[N+](C)(CC)CCC[n+]1c(-c2ccccc2)c2cc(N)ccc2c2ccc(N)cc21 [Propidium iodide],0.0949 ± 0.011,0.135 ± 0.023,0.116 ± 0.028,0.15 ± 0.02,0.0816 ± 0.0028,0.0888 ± 0.012,0.0925 ± 0.0048,0.0953 ± 0.0048,0.0675 ± 0.0008,0.221 ± 0.13,0.0665 ± 0.0008
Nc1nc2[nH]cc(CCc3ccc(C(=O)N[C@@H](CCC(=O)O)C(=O)O)cc3)c2c(=O)[nH]1 [Pemetrexed disodium],0.258 ± 0.0062,0.303 ± 0.017,0.274 ± 0.019,0.218 ± 0.029,0.184 ± 0.0046,0.156 ± 0.0069,0.281 ± 0.0067,0.405 ± 0.063,0.56 ± 0.081,0.416 ± 0.013,0.32 ± 0.012
O=C(CCCN1CC=C(n2c(=O)[nH]c3ccccc32)CC1)c1ccc(F)cc1 [Droperidol],0.178 ± 0.0085,0.241 ± 0.005,0.225 ± 0.0067,0.175 ± 0.014,0.105 ± 0.0018,0.152 ± 0.0037,0.205 ± 0.056,0.359 ± 0.058,0.404 ± 0.025,0.409 ± 0.0085,0.276 ± 0.0059
CC(C)C(=O)c1c(C(C)C)nn2ccccc12 [Ibudilast],0.163 ± 0.0085,0.221 ± 0.0062,0.245 ± 0.0022,0.148 ± 0.0046,0.134 ± 0.0043,0.127 ± 0.0043,0.183 ± 0.011,0.372 ± 0.032,0.49 ± 0.013,0.401 ± 0.0083,0.229 ± 0.0069
CNCC(O)c1ccc(O)c(O)c1 (stereo not drawn) [Racepinephrine HCl],0.243 ± 0.0062,0.302 ± 0.0045,0.291 ± 0.0096,0.199 ± 0.0083,0.186 ± 0.0042,0.155 ± 0.0036,0.27 ± 0.052,0.44 ± 0.018,0.605 ± 0.029,0.4177 ± 0.0019,0.288 ± 0.015
NCC[C@H](O)C(=O)N[C@@H]1C[C@H](N)[C@@H](O[C@H]2O[C@H](CN)[C@@H](O)[C@H](O)[C@H]2O)[C@H](O)[C@H]1O[C@H]1O[C@H](CO)[C@@H](O)[C@H](N)[C@H]1O [Amikacin hydrate],0.04273 ± 0.00012,0.0418 ± 0.00079,0.039 ± 0.0001,0.0425 ± 0.0009,0.03943 ± 0.00021,0.0506 ± 0.00051,0.0495 ± 0.0018,0.0485 ± 0.0012,0.0539 ± 0.00071,0.0563 ± 0.0034,0.0532 ± 0.0009
CCN(CC)CCOC(=O)C(Cc1cccc2ccccc12)CC1CCCO1 (stereo not drawn) [Nafronyl oxalate],0.15 ± 0.0052,0.219 ± 0.0043,0.255 ± 0.014,0.157 ± 0.0057,0.0991 ± 0.0023,0.151 ± 0.0053,0.127 ± 0.0055,0.309 ± 0.11,0.464 ± 0.015,0.407 ± 0.0062,0.293 ± 0.015
COC(=O)C1=C(C)NC(C)=C(C(=O)OC)C1c1ccccc1[N+](=O)[O-] [Nifedipine],0.0488 ± 0.00049,0.144 ± 0.0021,0.2006 ± 0.0018,0.136 ± 0.0053,0.0952 ± 0.0041,0.149 ± 0.0044,0.0844 ± 0.0011,0.0795 ± 0.0099,0.447 ± 0.017,0.39 ± 0.0088,0.21 ± 0.039
O=C(Nc1cccc2c(=O)cc(-c3nnn[nH]3)oc12)c1ccc(OCCCCc2ccccc2)cc1 [Pranlukast],0.23 ± 0.0033,0.238 ± 0.0077,0.196 ± 0.0094,0.227 ± 0.0058,0.144 ± 0.0097,0.178 ± 0.0095,0.236 ± 0.0051,0.238 ± 0.014,0.46 ± 0.0055,0.424 ± 0.0063,0.308 ± 0.013
O=C(N[C@H](CO)[C@H](O)c1ccc([N+](=O)[O-])cc1)C(Cl)Cl [Chloramphenicol],0.0406 ± 0.00026,0.03953 ± 0.00031,0.0391 ± 0.00017,0.0408 ± 0.00053,0.03907 ± 0.00015,0.0407 ± 0.00064,0.0519 ± 0.00067,0.0522 ± 0.0019,0.05047 ± 0.0005,0.0561 ± 0.0036,0.0533 ± 0.003
CCS(=O)(=O)CCn1c([N+](=O)[O-])cnc1C [Tinidazole],0.237 ± 0.0086,0.286 ± 0.011,0.256 ± 0.0041,0.198 ± 0.0079,0.169 ± 0.0069,0.139 ± 0.005,0.345 ± 0.048,0.405 ± 0.013,0.521 ± 0.092,0.402 ± 0.0095,0.315 ± 0.0068
